This is part of a sample that, as a whole, favours compounds with a hit. Of some 83,000 tested, about 20% had one in any assay.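 A percent growth of 40 corresponds to 60% growth inhibition; 0 means no net growth; -100 means all cells died. Active threshold: below 10.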 Unmarked numbers belong to inactive results. The source made the active and inactive calls.

What all share (assay): NCI-60 one-dose screen, 48 h (100 = growth as untreated, 0 = no growth, -100 = all killed)
One assay relates to SK-MEL-2 melanoma. Conditions: 10 µM unless noted.
The test system of a further assay is EKVX NSCLC. To be noted: 10 µM unless noted.
Another assay concerns SN12C renal. To be noted: 10 µM unless noted.
Another assay deals with UO-31 renal. To be noted: 10 µM unless noted.
In another assay the test system is TK-10 renal. Conditions: 10 µM unless noted.
Another assay deals with ACHN renal. To be noted: 10 µM unless noted.
For another assay, the system named is A498 renal. To be noted: 10 µM unless noted.
A further assay concerns CCRF-CEM leukemia. To be noted: 10 µM unless noted.
For the next assay, the system named is MOLT-4 leukemia. To be noted: 10 µM unless noted.
The subject of a further assay is SR leukemia. Conditions: 10 µM unless noted.
In the next assay the test system is RPMI-8226 leukemia. Conditions: 10 µM unless noted.
A further assay has as its system OVCAR-8 ovarian. To be noted: 10 µM unless noted.
The test system of a further assay is OVCAR-5 ovarian. Conditions: 10 µM unless noted.
The next assay concerns OVCAR-4 ovarian. Conditions: 10 µM unless noted.
Another assay concerns IGROV1 ovarian. To be noted: 10 µM unless noted.
For a further assay, the system named is HS 578T breast. To be noted: 10 µM.
Another assay relates to NCI/ADR-RES ovarian. To be noted: 10 µM unless noted.
A further assay deals with SK-OV-3 ovarian. To be noted: 10 µM unless noted.
For another assay, the system named is OVCAR-3 ovarian. Conditions: 10 µM unless noted.

Turning to `CC(C)(C)NC(=O)C(OC(=O)C1CCc2cc(F)ccc2O1)c1ccccc1Cl` (stereo not given), the growth in the assay with SK-MEL-2 melanoma is 102%; with EKVX NSCLC, 96%; in the assay with SN12C renal it was 101%; with UO-31 renal, 72.4%; with TK-10 renal it was 99%; in the assay on ACHN renal, 99%. Further, the growth in the assay on A498 renal is 90.7%; in the assay with CCRF-CEM leukemia, 92.5%; in the assay with MOLT-4 leukemia, 94.6%; in the assay with SR leukemia, 98.4%; with RPMI-8226 leukemia, 99%; in the assay with OVCAR-8 ovarian, 98.3%. In addition, the growth is 96.6% with OVCAR-5 ovarian; 94.9% in the assay on OVCAR-4 ovarian; 92.8% with IGROV1 ovarian; 99.7% in the assay with HS 578T breast; 95.5% in the assay on NCI/ADR-RES ovarian.

With `O=C(Nc1cccc(Cl)c1)Nc1cc(C(F)(F)F)ccc1Cl`, the growth in the assay on SK-MEL-2 melanoma is 4.93% (active); in the assay with EKVX NSCLC, 16%; in the assay on SN12C renal, -24.4% (active); in the assay on UO-31 renal, 10.7%; in the assay on TK-10 renal, 16.9%; with ACHN renal, 2.64% (active). Besides, the growth is 61.7% in the assay on A498 renal; 17% in the assay with CCRF-CEM leukemia; 10.1% with MOLT-4 leukemia; -14% (active) in the assay on RPMI-8226 leukemia; 15.2% in the assay on OVCAR-8 ovarian; 11.6% in the assay with OVCAR-4 ovarian. For the same molecule, the growth was 9.3% (active) in the assay on SK-OV-3 ovarian, 14.3% in the assay with IGROV1 ovarian, 18.9% with OVCAR-3 ovarian and 2.25% (active) in the assay with NCI/ADR-RES ovarian.

On to `O=C1Cc2c([nH]c3ccc([N+](=O)[O-])cc23)-c2ccccc2N1`, for which the growth was -21.5% (active) in the assay on SK-MEL-2 melanoma; 17.1% in the assay on EKVX NSCLC; 44.1% with SN12C renal; 4.74% (active) in the assay on UO-31 renal; 12% in the assay on TK-10 renal; 11.5% in the assay on ACHN renal. In addition, the growth in the assay on A498 renal is -5.07% (active); in the assay with CCRF-CEM leukemia, 1.61% (active); in the assay on MOLT-4 leukemia, 2.18% (active); in the assay on SR leukemia, -8.53% (active); in the assay with RPMI-8226 leukemia, -22.1% (active); with OVCAR-5 ovarian, 12.3%. Besides, the growth was 16.7% in the assay on OVCAR-4 ovarian, -41.8% (active) with IGROV1 ovarian, -14.4% (active) with OVCAR-3 ovarian and 14.5% with NCI/ADR-RES ovarian.

Turning to `C=CCn1c(SCC(=O)Nc2ccc(/C(C)=N\O)cc2)nnc1-c1cc(-c2ccc(Cl)cc2)nc2ccccc12`, the growth is 28.5% with SK-MEL-2 melanoma; 32% with EKVX NSCLC; 33.7% in the assay on SN12C renal; -12.5% (active) in the assay on UO-31 renal; 31.8% with TK-10 renal; 20.2% with ACHN renal. In addition, the growth was 21.9% in the assay with A498 renal; 11.1% in the assay on CCRF-CEM leukemia; -25.3% (active) with MOLT-4 leukemia; 9% (active) in the assay with RPMI-8226 leukemia; 24% in the assay on OVCAR-8 ovarian; 56.7% in the assay with OVCAR-5 ovarian. The growth in the assay with OVCAR-4 ovarian was 35%; in the assay with SK-OV-3 ovarian it was 52.6%; with IGROV1 ovarian it was -13.8% (active); with OVCAR-3 ovarian it was 31.1%; in the assay with HS 578T breast, 67.1%; in the assay with NCI/ADR-RES ovarian, 2.18% (active).

`COc1ccc(-c2nnc(SCC(=O)Nc3ccc(C(=O)/C=C/c4ccc(Cl)cc4)cc3)n2-c2ccccc2)cc1`: the growth was 100% in the assay on SK-MEL-2 melanoma; 102% in the assay with EKVX NSCLC; 101% in the assay on SN12C renal; 73.8% in the assay with UO-31 renal; 109% with TK-10 renal; 107% with ACHN renal. The growth in the assay on A498 renal was 116%; in the assay with CCRF-CEM leukemia it was 86.5%; with MOLT-4 leukemia it was 81.5%; in the assay on RPMI-8226 leukemia, 83.8%; with OVCAR-8 ovarian it was 100%; with OVCAR-5 ovarian it was 107%. In addition, the growth in the assay on OVCAR-4 ovarian was 92.4%; in the assay on SK-OV-3 ovarian, 99.5%; in the assay with IGROV1 ovarian, 93.5%; in the assay with OVCAR-3 ovarian, 97.8%; in the assay on HS 578T breast, 96.9%; in the assay on NCI/ADR-RES ovarian it was 102%.

Turning to `Fc1cnccc1-c1nc2ccc3[nH]ncc3c2c2c1CCCC2`, the growth with SK-MEL-2 melanoma is -1.94% (active); in the assay on EKVX NSCLC it was 35.6%; in the assay with SN12C renal, 25.6%; in the assay with UO-31 renal, 11.6%; in the assay on TK-10 renal, 13.7%; in the assay on ACHN renal, 7.42% (active). For the same molecule, the growth was 0.691% (active) in the assay with A498 renal; 16.1% with CCRF-CEM leukemia; 21.2% with MOLT-4 leukemia; 34.1% in the assay on SR leukemia; 37.6% with RPMI-8226 leukemia; 30.2% in the assay on OVCAR-8 ovarian. The growth in the assay on OVCAR-4 ovarian was 48.9%; in the assay with SK-OV-3 ovarian, -21.2% (active); in the assay on IGROV1 ovarian, 12.1%; in the assay with OVCAR-3 ovarian, 30.4%; with HS 578T breast, 10.8%; in the assay on NCI/ADR-RES ovarian, 32.3%.

Consider `CN(C)c1ccc(N2Cc3ccccc3OC3=C2C(=O)c2c(O)ccc(O)c2C3=O)cn1`, for which the growth was -51.5% (active) with SK-MEL-2 melanoma; -15.8% (active) in the assay on EKVX NSCLC; -91.7% (active) in the assay with SN12C renal; -99.1% (active) in the assay on UO-31 renal; -93.9% (active) in the assay on TK-10 renal; -100% (active) in the assay with ACHN renal. Further, the growth in the assay with A498 renal is -61.1% (active); in the assay on CCRF-CEM leukemia it was -8.39% (active); in the assay on MOLT-4 leukemia, -22.4% (active); in the assay with RPMI-8226 leukemia it was -17.2% (active); with OVCAR-8 ovarian, -12.1% (active); in the assay on OVCAR-5 ovarian it was -50.6% (active). The growth in the assay on OVCAR-4 ovarian was -98.2% (active); in the assay with SK-OV-3 ovarian, -7.84% (active); with IGROV1 ovarian, -63.3% (active); with OVCAR-3 ovarian it was -95.8% (active); in the assay with HS 578T breast it was 44.7%; in the assay with NCI/ADR-RES ovarian, 3.51% (active).

As for `C=C(CN1CC=CCC1)[C@@H]1CC[C@]2(C(=O)OC)CC[C@]3(C)[C@H](CC[C@@H]4[C@@]5(C)CC[C@H](OC(C)=O)C(C)(C)[C@@H]5CC[C@]43C)[C@@H]12`, the growth was 103% in the assay on SK-MEL-2 melanoma; 109% in the assay with EKVX NSCLC; 92.8% in the assay on SN12C renal; 86.4% in the assay with UO-31 renal; 121% in the assay with TK-10 renal; 102% in the assay with ACHN renal. The growth in the assay on A498 renal is 113%; in the assay with CCRF-CEM leukemia, 82.7%; in the assay on MOLT-4 leukemia it was 82.1%; with SR leukemia, 69.4%; in the assay with RPMI-8226 leukemia, 50%; with OVCAR-8 ovarian, 103%. The growth with OVCAR-4 ovarian is 91.3%; with SK-OV-3 ovarian it was 103%; in the assay with IGROV1 ovarian it was 91.8%; in the assay on OVCAR-3 ovarian, 92.5%; in the assay with HS 578T breast it was 109%; in the assay on NCI/ADR-RES ovarian, 107%.

For the molecule `Cc1ccc(O)c(Cc2ccccc2)c1`, the growth was 93.8% in the assay with SK-MEL-2 melanoma; 116% in the assay on EKVX NSCLC; 90.3% in the assay with SN12C renal; 84% in the assay with UO-31 renal; 100% with TK-10 renal; 100% in the assay with ACHN renal. The growth in the assay on A498 renal is 99.9%; in the assay on CCRF-CEM leukemia it was 103%; in the assay with OVCAR-8 ovarian it was 102%; with OVCAR-5 ovarian, 104%; with OVCAR-4 ovarian it was 108%; in the assay with SK-OV-3 ovarian, 110%. For the same molecule, the growth with IGROV1 ovarian was 132%; with OVCAR-3 ovarian, 100%; with HS 578T breast, 91.3%; in the assay with NCI/ADR-RES ovarian, 99.7%.
